This assay relates to MDA-MB-468 breast. Nature of the assay: NCI-60 one-dose screen, 48 h (100 = growth as untreated, 0 = no growth, -100 = all killed).

Structures are written as SMILES. “And” between values parts separate entries of the source, which are not always exact repeats. Equal values may be shown once. This is part of a sample that, as a whole, favours compounds with a hit. Of some 83,000 tested, about 20% had one in any assay.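 Activity criterion: percent growth below 10, measured after cells in 96-well plates were exposed to a single compound concentration for 48 hours.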 Unmarked numbers belong to inactive results. The source made the active and inactive calls.

Take `O=C(Nc1ccc(F)cc1)c1cc([N+](=O)[O-])ccc1O`: the growth (10 µM unless noted) was 56.3%.
Still for that read-out and setting: to `Cn1c(C#N)ccc1-c1ccc(F)c(NC(=O)c2ccc(F)cc2)c1` belongs 35.6%; to `Cc1cc(Nc2cc(N3CCN(C)CC3)nc(Sc3ccc(NC(=O)C4CC4)cc3)n2)n[nH]1`, 46.7%; to `Cc1csc(/N=C(N)/N=C(\N)c2cccc(C#N)c2)n1`, 101%.
On the same count and under the same terms, the figure for `O=C1OCC2=C1C(c1ccncc1)c1cc3c(cc1N2CCO)OCO3` (configuration not stated) is 96.3%; for `COc1ccc(-c2nn(-c3cccc(NC(=O)c4ccc(Cl)c(Cl)c4)c3)cc2-c2ccncc2)cc1Cl` it is 73.3%.
For `c1coc(CNc2c3ccccc3nc3ccccc23)c1`, for the setting “10 µM unless noted”, the growth was 29.4%.
With `Cc1cccc(NCS(=O)(=O)O)c1`, the growth (10 µM unless noted) was 93.7%.
Still for that read-out and setting: the figure for `CCN1C(=O)N(CC)C2C1NC(=O)N2/N=C/C=C/c1ccccc1` (configuration not stated) is 19.5%.
Take `O=C(Nc1ccc(F)cc1)c1cc2cc(Nc3nc(-c4ccccc4)nc4ccccc34)ccc2oc1=O`: the growth (10 µM unless noted) is 111%.
For the molecule `Cc1ccc(-n2cc(/C=N/NC(=O)c3nc(N)n[nH]3)c(-c3ccc(S(C)(=O)=O)cc3)n2)cc1`, the growth (10 µM unless noted) is 105%.
Still for that read-out and setting: to `CCOC(=O)c1c(Cl)c2c(n1Cc1cccc(OC)c1)-c1oncc1CC2` belongs 11.1%; to `CC(c1ccccc1)n1ccnc1CO` (configuration not stated), 101%.
The same measure, in the same setting: to `C#CCOC(=O)[C@@H]1CCCN1CC#C` belongs 75.4%; to `N#Cc1c(N)nc(-c2cc(F)cc(C(F)(F)F)c2)nc1-c1ccccc1F`, 62.8%.
Consider `O=C1c2ccc3c4c(ccc(c24)C(=O)N1CCCNCc1ccccc1F)C(=O)N(CCCNCc1ccccc1F)C3=O`, for which the growth (10 µM unless noted) is -95.1% (active).
Same read-out and setting: to `COc1ccc(Br)c(C=O)c1` belongs 84.5%; to `O=C1Nc2ccccc2C1(c1c[nH]c2ccccc12)c1c[nH]c2ccccc12`, -23.3% (active).
In the case of `O=C(c1ccc(Cl)cc1)C1[C@H](c2ccc(Cl)cc2)[C@@H](c2ccccc2)NC12C(=O)Nc1ccccc12` (some centres not stated), the growth (10 µM unless noted) is 50.7%.
The same measure, in the same setting: the figure for `COc1ccc(/C=C2\COc3ccc(O)cc3C2=O)cc1OC` is 103%.
`CC/C(=C(/c1ccc(Cl)cc1)c1ccc(OCCN(C)C)cc1)c1ccc(Cl)cc1`: the growth (10 µM unless noted) was 50.7%.
Consider `CNC(=O)c1cc(Oc2ccc3nc(NC(=O)Nc4ccc(F)cc4F)sc3c2)ccn1`, for which, under “10 µM unless noted”, the growth is 51.2%.
On to `O=C(CSc1nnc(-c2ccc(Cl)cc2)n1-c1ccccc1)Nc1ccc(Br)cc1`, for which the growth (10 µM unless noted) was 59.1%.
Consider `CNC(=O)c1cc(-n2ccc3cc(NC(=O)Nc4ccc(N5CCN(C)CC5)c(C(F)(F)F)c4)ccc32)ccn1`, for which, under “10 µM unless noted”, the growth is 59.7%.
As to `COc1ccc(C2NC(=O)C(C#N)c3c2sc2c(F)cccc32)c(OC)c1` (configuration not stated), the growth (10 µM unless noted) was 24.3%.
Same read-out and setting: to `CC(C)Sc1nc(Nc2ccc(S(N)(=O)=O)cc2)c(C#N)c(-c2ccc(F)cc2)n1` belongs 92.7%; to `COc1ccc(Cn2c(Br)c3c(c2-c2cc(OC)c(OC)c(OC)c2)CCc2sc(NC(C)=O)nc2-3)cc1`, 22.8%.
Same read-out and setting: the figure for `COc1ccc(-c2nc(C#N)c(N3CCC(S(=O)(=O)N4CCOCC4)CC3)o2)cc1` is 107%; for `CCN(CC)CCCN1C(=O)c2c(c(C)c3c(oc4ccc(O)cc43)c2C)C1=O` it is 75.7%; for `C=C(C)[C@@H]1CC[C@]2(COC(=O)c3ccccc3C(=O)O)CC[C@]3(C)[C@H](CC[C@@H]4[C@@]5(C)CC[C@H](OC(=O)c6ccccc6C(=O)O)C(C)(C)[C@@H]5CC[C@]43C)[C@@H]12` it is -22.5% [100 µM] (active).
The same measure, in the same setting: to `c1ccc2cc(C[n+]3ccn(CCCCCCn4cc[n+](Cc5ccc6ccccc6c5)c4)c3)ccc2c1` belongs 10.1%; to `CC1(C)CC[C@]2(C(=O)N3CCOCC3)CC[C@]3(C)C(=CC[C@@H]4[C@@]5(C)C/C(=C/c6ccccn6)C(=O)C(C)(C)[C@@H]5CC[C@]43C)[C@@H]2C1`, 40.8%.
In the case of `CC(C)(C#N)c1cc(F)cc(C(=O)Nc2cc(Nc3ncccc3-c3ncnc4nc[nH]c34)ccc2F)c1`, the growth (10 µM unless noted) was 107%.
As to `COc1ccc(C2Nc3ccccc3-n3cccc32)cc1` (configuration not stated), the growth (10 µM unless noted) was 108%.
Same read-out and setting: the figure for `CN(C)CC1CCC(CN(C)C)C1=O` (configuration not stated) is 108%; for `O=[N+]([O-])c1cccc(N=Cc2ccccc2)c1` it is 106%; for `CC(=O)c1cc(-c2ccccc2N)n(-c2ccc3c(c2)OCO3)c1C` it is 30.5%.
On the same count and under the same terms, the figure for `Cn1c2ccc(Br)cc2c2c3c(c4c5ccccc5[nH]c4c21)C(=O)N(O)C3=O` is -52.5% (active); for `COc1ccc(/C=C\c2nc3ccccc3s2)cc1OP(=O)(O)O` it is 12.4%; for `CCC(CC)NCCCCCNc1cc(OC)cc2cccnc12` it is 57.8%.
On to `O=c1nc2sc3nc4ccccc4cc3cc-2s1`, for which the growth (10 µM unless noted) is 124%.
The same measure, in the same setting: to `O=[N+]([O-])c1ccc([I+]c2ccccc2)cc1` belongs -5.9% (active); to `CCOC(=O)c1c(C)nc2ccccc2c1/C=C/c1ccc(F)cc1`, -2.47% (active); to `CNC(=O)c1cc(Oc2cccc3nc(NC(=O)Nc4ccc(F)cc4F)ccc23)ccn1`, 42.1%.
On the same count and under the same terms, to `COC(=O)Nc1ccc(NC(=O)OC)cc1` belongs 97.3%.
The same measure, in the same setting: the figure for `O=S1(=O)N(CCNc2nccc(-c3c(-c4cccc(O)c4)nc4sccn34)n2)CCN1Cc1ccccc1` is 94.4%.
For `CN(C)c1ccc(S(=O)(=O)O)cc1`, the growth (10 µM unless noted) was 106%.
For the molecule `Nc1ccn(C2CC(N)C(CO)O2)c(=O)n1` (configuration not stated), the growth (10 µM unless noted) was 101%.
Take `COc1ccccc1C(=O)O/N=C(\N)Cc1cccc2ccccc12`: under “10 µM unless noted”, the growth is 61.6%.
On the same count and under the same terms, to `CNc1ccccc1C(N)=O` belongs 105%; to `Cc1cccc(NC(=O)c2sc3nc4c(cc3c2N)CCCC4)c1C`, 19.3%; to `CNC(=O)c1cc(Oc2ccc(NC(=O)c3nc(S(C)(=O)=O)n(C)c3-c3ccc(F)cc3)cc2)ccn1`, 79.1%.
As for `O=C1c2cc3c(cc2-c2c1c1ccc(Cl)cc1c(=O)n2CCCN1CCOCC1)OCO3`, where the note is “10 µM unless noted”, the growth is 31.6%.
As for `c1ccc(Sc2ncccn2)nc1`, where the note is “10 µM unless noted”, the growth is 97%.
As for `Cc1c(Cn2c(C)nc3c(C(=O)O)cc(N4CCOCC4)cc32)cccc1C(F)(F)F`, the growth (10 µM unless noted) was 104%.
Still for that read-out and setting: the figure for `Cn1ccnc1C(=O)/C=C/c1ccc(CNC(=O)c2ccc(Cl)cc2)cc1` is -14.5% (active); for `c1ccc(CN2COc3c(ccc4c3OCN(Cc3ccccc3)C4)C2)cc1` it is 0.865% (active); for `COC(=O)c1ccc2c(c1)nc(-c1ccc(Cl)cc1)n2-c1cc(C(C)(C)C)[nH]n1` it is 37.4%.
The same measure, in the same setting: to `CCCC(=O)Nc1ccccc1C(=O)O` belongs 106%.
With `CCCCNc1nc(NN2C(=O)c3cccc4cccc(c34)C2=O)nc(-n2cnc3ccccc32)n1`, the growth (10 µM unless noted) was 92.7%.
Same read-out and setting: to `Cc1ccc2c(n1)C(=O)C(Cl)=C(Nc1ccc(C#N)cc1)C2=O` belongs 51.4%; to `COc1cc2c(cc1OC)C(=O)/C(=C/c1cc(-c3ccc4c(c3)OCO4)n[nH]1)C2`, -26.4% (active); to `Cc1cccc(-n2c(C)nc3ccc(NC(=O)NCCCl)cc3c2=O)c1`, 92.7%.
On to `O=S(=O)(NCCCNc1cc(-c2cn(-c3ccccc3)nc2-c2cccc(O)c2)ccn1)c1ccc(Br)cc1`, for which the growth (10 µM unless noted) is -27.4% (active).
As for `O=C1CC2(O)CSc3nc(=O)cc(n32)N1` (configuration not stated), the growth (10 µM unless noted) was 109%.
On the same count and under the same terms, to `Oc1ccc(C2c3ccccc3Oc3ccccc32)c2cccnc12` belongs 9.14% (active); to `CCNc1nc2ccc(Nc3ccnc4cc(Cl)ccc34)cc2[nH]1`, 21.8%; to `CC(=O)CC(c1ccccc1)c1c(C)[nH]c2ccccc12` (configuration not stated), 106%.
For the molecule `CC/C(=C(/c1ccc(Cl)cc1)c1ccc(OCCCN(C)C)cc1)c1ccc(OC)cc1`, the growth (10 µM unless noted) was 51.7%.
As to `CCCCC(=O)N/N=C/c1cc(I)cc(I)c1O`, the growth (10 µM unless noted) is 69%.
As to `CC1(C)NCCC[C@]2(C)[C@H]3C=CC4=C5C[C@](C)(CO)CC[C@]5(C)CC[C@@]4(C)[C@]3(C)CC[C@@H]12`, where the note is “10 µM unless noted”, the growth was -79.5% [100 µM] (active).
Still for that read-out and setting: the figure for `CCN1CCCC(Nc2cc(C)nc(/N=C(/N)Nc3ccc(Cl)c(Cl)c3)n2)C1` (configuration not stated) is -83.3% (active).
Regarding `COc1cc(-c2nn(-c3cccc(NC(=O)CCN4CCN(C)CC4)c3)cc2-c2ccncc2)ccc1Cl`, the growth (10 µM unless noted) is 18.2%.
As to `Fc1ccc2c(CN3CCO[C@H](COc4cccc(Cl)c4)C3)c[nH]c2c1`, for the setting “10 µM unless noted”, the growth is -38.7% (active).
Same read-out and setting: to `Clc1nc(-c2cccnc2)nc2sc3c(c12)CCCCCC3` belongs 95.1%; to `Fc1ccc(-c2nn(-c3ccccc3)cc2-c2nc3ccccc3o2)cc1`, -21.2% (active).
As to `O=c1ccn2c(n1)OC1CC2OC1COC(c1ccccc1)(c1ccccc1)c1ccccc1` (configuration not stated), the growth was 102% (10 µM) and 56.9% (100 µM).
For the molecule `Nc1c(C(=O)Nc2ccccn2)sc2nc3c(cc12)CCCCCC3`, the growth (10 µM unless noted) was 8.53% (active).
Turning to `O=C(O)c1c(Cl)c(Cl)c(Cl)c(Cl)c1-c1c2cc(I)c(=O)c(I)c-2oc2c(I)c(O)c(I)cc12`, the growth (10 µM) was 115% and 111% and 77.5%; the growth (100 µM) was -39.6% (active).
Turning to `COc1cccc2c1C(=O)c1c(O)c3c(c(O)c1C2=O)C[C@@](O)(C(=O)CO)C[C@@H]3OC1CC(N)C(O)C(C)O1` (some centres not stated), the growth was 95.2% (0.0025 µM) and 10.4% (2.5 µM).
With `COc1ccc(C(=O)/C=C/c2ccc(OCc3cccc(C(F)(F)F)c3)c(OC)c2)cc1OC`, the growth (10 µM) was 68.9% and the growth (100 µM) was -2.26% (active).
In the case of `O=C(O)c1sccc1O`, the growth is, setting by setting: (10 µM) 76.3%; (100 µM) 10.8%.
For the molecule `CN(C)CCNc1ncc(F)c(-c2cnc3cc(-c4cnn(C)c4)ccn23)n1`, the growth by setting is: (0.005 µM) 103%; (30 µM) 84.5%.
As to `O=C(Nc1cccc(Br)c1)Oc1cccc2cccnc12`, the growth is 103% (10 µM) and -8.71% (active) (100 µM).
Consider `CSC1=Nc2c(c(C)c(-c3ccccc3)n2CCCC(=O)O)C2=NC(=O)C[C@H](C)N12`, for which the growth (10 µM unless noted) is 83.7%.

Values taken from PubChem BioAssay (NCI).
